Among all 5,500 compounds or so, about 2,000 (36%) were called active. Another 18% or so got no clear call; they are omitted. Cut-off read from the data, not from the text of the source: active = normalized growth mostly below about 0.91 (no sharp cut-off); inconclusive = no clear call, values can overlap the other calls; inactive = mostly above about 0.92. The list shows a part of the results.
Assay: chemical genetic growth profiling, strain panel (AID 1159580);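 note: tested at 20 µM; growth read once vehicle control cultures reached saturation at 30 °C; 1 = growth at the plate median or of vehicle wells; lower values mean less growth of the strain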
Settings: growth OD

Measured: normalized growth

OCC(O)Cc1ccc2c(c1)OCO2 (centres undefined)
inactive: S. cerevisiae deletion strains, locus YJR043C, strain POL32, stronger effect = lower value 0.995 | S. cerevisiae deletion strains, locus YJR075W, strain HOC1, stronger effect = lower value 0.984 | S. cerevisiae deletion strains, locus YKL009W, strain mrt4, stronger effect = lower value 1 | S. cerevisiae deletion strains, locus YKL068W, stronger effect = lower value 1 | S. cerevisiae deletion strains, locus YKL085W, strain MDH1 (second series), stronger effect = lower value 1.03 | S. cerevisiae deletion strains, locus YKL085W, strain MDH1, stronger effect = lower value 1.03 | S. cerevisiae deletion strains, locus YKL160W, strain elf1, stronger effect = lower value 1 | S. cerevisiae deletion strains, locus YKL190W, strain CNB1, stronger effect = lower value 1.02 | S. cerevisiae deletion strains, locus YKR001C, strain vps1, stronger effect = lower value 0.999 | S. cerevisiae deletion strains, locus YKR026C, strain gcn3, stronger effect = lower value 0.989 | S. cerevisiae deletion strains, locus YKR091W, strain srl3, stronger effect = lower value 1 | S. cerevisiae deletion strains, locus YLL001W, strain dnm1, stronger effect = lower value 1 | S. cerevisiae deletion strains, locus YLL026W, stronger effect = lower value 0.997 | S. cerevisiae deletion strains, locus YLL041C, strain sdh2, stronger effect = lower value 0.994 | S. cerevisiae deletion strains, locus YLR027C, strain aat2, stronger effect = lower value 0.976 | S. cerevisiae deletion strains, locus YLR039C, strain RIC1, stronger effect = lower value 1.03 | S. cerevisiae deletion strains, locus YLR058C, strain SHM2, stronger effect = lower value 1.02 | S. cerevisiae deletion strains, locus YLR102C, strain apc9, stronger effect = lower value 1 | S. cerevisiae deletion strains, locus YLR221C, strain rsa3, stronger effect = lower value 0.997 | S. cerevisiae deletion strains, locus YLR258W, strain gsy2, stronger effect = lower value 1.01 | S. cerevisiae deletion strains, locus YLR262C, strain YPT6 (second series), stronger effect = lower value 1.01 | S. cerevisiae deletion strains, locus YLR262C, strain YPT6, stronger effect = lower value 1.06 | S. cerevisiae deletion strains, locus YLR268W, strain sec22, stronger effect = lower value 1 | S. cerevisiae deletion strains, locus YLR320W, strain mms22, stronger effect = lower value 0.983 | S. cerevisiae deletion strains, locus YLR330W, strain CHS5, stronger effect = lower value 1.01 | S. cerevisiae deletion strains, locus YLR342W, strain FKS1 (second series), stronger effect = lower value 0.99 | S. cerevisiae deletion strains, locus YLR342W, strain FKS1, stronger effect = lower value 0.992 | S. cerevisiae deletion strains, locus YLR357W, strain rsc2, stronger effect = lower value 0.973 | S. cerevisiae deletion strains, locus YLR370C, strain arc18, stronger effect = lower value 1 | S. cerevisiae deletion strains, locus YLR371W, strain rom2, stronger effect = lower value 0.989 | S. cerevisiae deletion strains, locus YLR384C, strain iki3, stronger effect = lower value 0.992 | S. cerevisiae deletion strains, locus YLR418C, strain cdc73, stronger effect = lower value 1.02 | S. cerevisiae deletion strains, locus YML016C, strain PPZ1, stronger effect = lower value 1.01 | S. cerevisiae deletion strains, locus YML032C, strain rad52, stronger effect = lower value 0.989 | S. cerevisiae deletion strains, locus YML120C, strain ndi1, stronger effect = lower value 0.995 | S. cerevisiae deletion strains, locus YML124C, strain tub3, stronger effect = lower value 0.996 | S. cerevisiae deletion strains, locus YMR058W, strain fet3, stronger effect = lower value 1.01 | S. cerevisiae deletion strains, locus YMR078C, strain ctf18, stronger effect = lower value 0.99 | S. cerevisiae deletion strains, locus YMR125W, strain sto1, stronger effect = lower value 0.997 | S. cerevisiae deletion strains, locus YMR129W, stronger effect = lower value 0.994 | S. cerevisiae deletion strains, locus YMR205C, strain PFK2, stronger effect = lower value 0.981 | S. cerevisiae deletion strains, locus YMR223W, strain ubp8, stronger effect = lower value 0.987 | S. cerevisiae deletion strains, locus YMR231W, strain pep5, stronger effect = lower value 0.996 | S. cerevisiae deletion strains, locus YMR263W, strain SAP30, stronger effect = lower value 1.03 | S. cerevisiae deletion strains, locus YMR307W, strain GAS1, stronger effect = lower value 0.956 | S. cerevisiae deletion strains, locus YNL067W, strain RPL9B, stronger effect = lower value 1.03 | S. cerevisiae deletion strains, locus YNL071W, strain lat1, stronger effect = lower value 1.01 | S. cerevisiae deletion strains, locus YNL128W, strain TEP1, stronger effect = lower value 1.02 | S. cerevisiae deletion strains, locus YNL153C, strain GIM3, stronger effect = lower value 1.03 | S. cerevisiae deletion strains, locus YNL209W, strain ssb2, stronger effect = lower value 1.02 | S. cerevisiae deletion strains, locus YNL233W, strain BNI4, stronger effect = lower value 1.04 | S. cerevisiae deletion strains, locus YNL248C, strain rpa49, stronger effect = lower value 0.979 | S. cerevisiae deletion strains, locus YNL250W, strain rad50, stronger effect = lower value 1.01 | S. cerevisiae deletion strains, locus YNL271C, strain bni1, stronger effect = lower value 0.996 | S. cerevisiae deletion strains, locus YNL298W, strain CLA4, stronger effect = lower value 1.01 | S. cerevisiae deletion strains, locus YNL307C, strain MCK1, stronger effect = lower value 0.999 | S. cerevisiae deletion strains, locus YNL322C, strain KRE1 (second series), stronger effect = lower value 1 | S. cerevisiae deletion strains, locus YNL322C, strain KRE1, stronger effect = lower value 1.01 | S. cerevisiae deletion strains, locus YNR049C, strain mso1, stronger effect = lower value 0.989 | S. cerevisiae deletion strains, locus YNR052C, strain pop2, stronger effect = lower value 0.989 | S. cerevisiae deletion strains, locus YOL006C, strain TOP1, stronger effect = lower value 1.07 | S. cerevisiae deletion strains, locus YOL012C, strain htz1 0.853 | S. cerevisiae deletion strains, locus YOL147C, strain pex11, stronger effect = lower value 1 | S. cerevisiae deletion strains, locus YOR001W, strain rrp6, stronger effect = lower value 0.985 | S. cerevisiae deletion strains, locus YOR061W, strain CKA2, stronger effect = lower value 1.02 | S. cerevisiae deletion strains, locus YOR069W, strain VPS5, stronger effect = lower value 1 | S. cerevisiae deletion strains, locus YOR070C, strain gyp1, stronger effect = lower value 1 | S. cerevisiae deletion strains, locus YOR080W, strain dia2, stronger effect = lower value 0.988 | S. cerevisiae deletion strains, locus YOR083W, strain WHI5, stronger effect = lower value 1 | S. cerevisiae deletion strains, locus YOR106W, strain vam3, stronger effect = lower value 1.03 | S. cerevisiae deletion strains, locus YOR136W, strain idh2, stronger effect = lower value 0.993 | S. cerevisiae deletion strains, locus YOR144C, strain elg1, stronger effect = lower value 0.997 | S. cerevisiae deletion strains, locus YOR184W, strain ser1, stronger effect = lower value 0.99 | S. cerevisiae deletion strains, locus YOR265W, strain rbl2, stronger effect = lower value 1 | S. cerevisiae deletion strains, locus YOR270C, strain vph1, stronger effect = lower value 1.03 | S. cerevisiae deletion strains, locus YOR290C, strain snf2, stronger effect = lower value 1.01 | S. cerevisiae deletion strains, locus YOR316C, strain cot1, stronger effect = lower value 0.997 | S. cerevisiae deletion strains, locus YPL051W, strain arl3, stronger effect = lower value 1 | S. cerevisiae deletion strains, locus YPL055C, strain LGE1, stronger effect = lower value 1.06 | S. cerevisiae deletion strains, locus YPL078C, strain atp4, stronger effect = lower value 1.02 | S. cerevisiae deletion strains, locus YPL106C, strain sse1, stronger effect = lower value 0.979 | S. cerevisiae deletion strains, locus YPL240C, strain hsp82, stronger effect = lower value 1 | S. cerevisiae deletion strains, locus YPL241C, strain CIN2, stronger effect = lower value 1.01 | S. cerevisiae deletion strains, locus YPR119W, strain clb2, stronger effect = lower value 0.995 | S. cerevisiae deletion strains, locus YPR141C, strain kar3, stronger effect = lower value 0.997 | S. cerevisiae deletion strains, locus YPR163C, strain tif3, stronger effect = lower value 0.992 | S. cerevisiae deletion strains, locus YPR167C, strain met16, stronger effect = lower value 0.996 | S. cerevisiae deletion strains, strain wtn01, stronger effect = lower value 0.997 | S. cerevisiae strains, strain wild type, stronger effect = lower value 1.01
